# From PubChem BioAssay (NCATS)
# Inconclusive results are not listed. Where a call stands in place of a potency, no number is given. Calls of active or inactive are those of the source. Calls follow the shape of the dose curve; as a rule, active = well fitted inhibition curve with a large enough effect; inconclusive = small, poorly fitted or top-dose-only effect; inactive = flat fitted curve, though single readings scatter.
# Assay: qHTS for Inhibitors of Plasmodium falciparum (HB3) proliferation (AID 504318); also: nearly all actives have a fitted effect of over 60% in size
# Settings: P. falciparum HB3 in erythrocytes, SYBR Green DNA, 72 h; series mostly up to 7.21 µM
# Summary of the method: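 Erythrocytes infected with P. falciparum line (0.3% parasitemia, 2.5% hematocrit final) incubated with compounds 72 h at 37 °C, 5% CO2; SYBR Green lysis buffer added, fluorescence read next day. Normalized to 0.29 uM artemisinin and DMSO.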
# Potency is read from the fitted curve at half-maximal effect.
row,SMILES,Potency
1,CCC(C)CN1C(=O)NC(c2ccccc2)C(C(=O)OC)=C1C (stereo not given),inactive
2,COC(=O)NC(c1ccccc1)c1c[nH]c2ccc(OC)cc12 (stereo not given),inactive
3,O=C1Nc2cccc(Br)c2[C@@]12O[C@H](COc1ccccc1)CC1=CCCC12 (stereo not given in full),inactive
4,CC12C=C(C=CCCc3ccco3)C(C)(C1)C(CCc1ccco1)CC2=O (stereo not given),inactive
5,CC1(OC(=O)c2ccco2)C(=O)C=C2C=C(c3ccsc3)OC=C2C1=O (stereo not given),inactive
6,CCCNC(=O)OC[C@H]1O[C@H](CCON=C(C)CCN2CCCc3nc(C)c(C)cc32)C=C[C@H]1Oc1ccc(OC)cc1,1690 nM (active)
7,C=C(C#Cc1ccc(OC)cc1)CCN1C=C(C(=O)OCC)C(c2ccccc2)NC1=O (stereo not given),inactive
8,COc1ccc([C@]23Cc4ccccc4[C@H](O2)C2=C(O3)C(=O)c3ccccc3C2=O)cc1,1510 nM (active)
9,CC(C)=CCN1C(=O)[C@]2(O[C@H](C)CC3=CCCC32)c2c(Br)cccc21 (stereo not given in full),inactive
10,COc1ccc(COC(=O)NN=C2C[C@@H](O)[C@@H](O)[C@@H]3[C@H]4C(=O)N([C@@H](C)c5ccccc5)C(=O)[C@@H]4CC[C@H]23)cc1,inactive
11,COC(=O)C1=C(C)N(CCC(C)O)C(=O)N(C(C)=O)C1c1ccccc1 (stereo not given),inactive
12,Cc1ccccc1Nc1oc(-c2ccccc2)nc1-c1ccccc1,1690 nM (active)
13,COc1ccc(NC2=CC(c3ccccc3)N(c3ccc(OC)cc3)C2=O)cc1 (stereo not given),inactive
14,C=CCN=C1NC(c2cccc(F)c2)C(C(=O)OC)=C(C)N1Cc1ccccc1 (stereo not given),inactive
15,C[C@@H]1C=CCCO[C@]12C(=O)N(Cc1ccc(Br)cc1)c1cccc(Br)c12,inactive
16,COCCN1C(=O)C2=C(C1=O)C1N(C)c3ccccc3[C@@]13C[C@@H](CO)N(S(=O)(=O)c1ccc(OC)cc1)C3=N2 (stereo not given in full),inactive
17,CC(=O)C1=C(C)N(Cc2ccccc2)C(=O)NC1c1ccc(Br)cc1 (stereo not given),inactive
18,CCN1C(=O)[C@@H]2[C@H]3[C@H](O)[C@H](O)CC(=NO[C@H](C)c4cn([C@@H]5COC[C@@H]5O)nn4)[C@@H]3CC[C@H]2C1=O,inactive
19,C=CC[C@@H]1C=C[C@H](ON=C(C)CCN2CCCc3nc(C)c(C)cc32)[C@H](CO)O1,2510 nM (active)
20,CCN1C(=O)NC(c2ccco2)C(C(C)=O)=C1C (stereo not given),inactive
21,C=CCN=C1NC(CCc2ccccc2)C(C(=O)OC)=C(C)N1CC (stereo not given),inactive
22,CCOC(=O)CCN1C(=O)[C@@H]2[C@H]3[C@H](O)[C@H](O)CC(=NNC(=O)OCc4ccccc4)[C@H]3CC[C@H]2C1=O,inactive
23,C=CCCC1(C(=O)c2ccccc2)C(=O)C(CC=C(C)C)=C(OC)C(CC=C(C)C)(CCC=C(C)C)C1=O (stereo not given),1690 nM (active)
24,C[C@@H]1CC[C@H]2C(=O)O[C@H](COc3ccc(C(C)(C)C)cc3)CN2[C@@H]1c1ccc(Br)cc1,inactive
25,COC(=O)c1ccc(CN2C(=O)[C@]3(OCCC=C[C@@H]3C)c3ccccc32)cc1,inactive
